Source: PubChem BioAssay AID559 (PCMD, 2006)
Out of some 62,000 compounds screened, about 100 (0.2%) were called active. The list comes from a sample in which actives are over-represented; it also holds similar structures and randomly drawn compounds. Unmarked numbers belong to inactive results. Rule as the data show it: active = inhibition above about 20%; inactive = the rest.

target: DNA-directed RNA polymerase subunit beta (Escherichia coli (strain K12)) (UniProt P0A8V2); experiment: bacterial RNA polymerase transcription inhibition – biochemical (AID 559);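 also: 0% = enzyme without compound and 100% = no enzyme blank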; conditions: E. coli RNA polymerase, fluorescence transcription assay; active compounds read high;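 tested at 10 µM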
Sequence (P0A8V2 whole entry, looked up): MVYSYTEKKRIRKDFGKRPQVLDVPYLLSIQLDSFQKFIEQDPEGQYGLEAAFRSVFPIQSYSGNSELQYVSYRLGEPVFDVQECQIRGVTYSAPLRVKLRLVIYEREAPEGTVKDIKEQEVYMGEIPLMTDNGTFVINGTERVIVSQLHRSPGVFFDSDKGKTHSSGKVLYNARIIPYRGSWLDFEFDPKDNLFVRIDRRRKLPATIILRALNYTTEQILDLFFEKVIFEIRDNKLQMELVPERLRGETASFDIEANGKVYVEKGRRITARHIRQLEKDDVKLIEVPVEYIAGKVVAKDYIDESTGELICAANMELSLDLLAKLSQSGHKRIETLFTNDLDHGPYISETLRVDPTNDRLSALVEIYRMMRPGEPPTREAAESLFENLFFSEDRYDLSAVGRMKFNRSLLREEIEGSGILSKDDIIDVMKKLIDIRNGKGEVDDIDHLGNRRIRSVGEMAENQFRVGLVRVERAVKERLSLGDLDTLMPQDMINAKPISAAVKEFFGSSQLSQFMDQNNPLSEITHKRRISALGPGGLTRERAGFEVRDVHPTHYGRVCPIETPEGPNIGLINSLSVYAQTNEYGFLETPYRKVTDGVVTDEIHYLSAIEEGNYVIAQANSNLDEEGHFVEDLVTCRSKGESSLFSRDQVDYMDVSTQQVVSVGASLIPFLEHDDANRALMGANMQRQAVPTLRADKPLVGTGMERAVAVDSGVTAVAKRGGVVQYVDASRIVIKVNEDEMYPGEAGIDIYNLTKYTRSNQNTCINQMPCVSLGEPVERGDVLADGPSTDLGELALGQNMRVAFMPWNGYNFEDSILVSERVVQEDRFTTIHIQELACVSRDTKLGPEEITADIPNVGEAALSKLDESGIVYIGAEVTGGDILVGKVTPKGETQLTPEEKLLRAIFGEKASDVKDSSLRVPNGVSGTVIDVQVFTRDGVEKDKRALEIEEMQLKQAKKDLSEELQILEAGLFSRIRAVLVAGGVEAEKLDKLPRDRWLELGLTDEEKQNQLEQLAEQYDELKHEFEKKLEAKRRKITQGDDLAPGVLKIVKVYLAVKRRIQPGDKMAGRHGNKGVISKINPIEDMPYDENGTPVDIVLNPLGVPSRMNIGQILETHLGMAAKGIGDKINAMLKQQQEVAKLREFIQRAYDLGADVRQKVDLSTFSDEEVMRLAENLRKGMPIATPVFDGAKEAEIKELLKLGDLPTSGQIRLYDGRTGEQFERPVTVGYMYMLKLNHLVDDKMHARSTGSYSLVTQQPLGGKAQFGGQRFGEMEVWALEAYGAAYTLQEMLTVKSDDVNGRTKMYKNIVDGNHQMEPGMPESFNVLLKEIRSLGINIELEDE

| SMILES | inhibition |
| --- | --- |
| CCCN1C(=O)C(NC(C)=O)c2cc(OC)ccc21 (stereo unspecified) | 8.13% |
| CC(=O)C1C(c2ccc(Cl)cc2)NC(=O)NC1(O)C(F)(F)F (stereo unspecified) | 5.59% |
| Cc1cc(C)nc(NC2=NCC(=O)N2c2ccc(Cl)cc2)n1 | 9.3% |
| CCOC(=O)c1c(CN2CCOCC2)n(-c2ccccc2)c2ccc(O)cc12 | 9.89% |
| Nc1nnnn1/N=C/c1cccs1 | 0.8% |
| COc1ccc(CN2CN(C(C)C)CSC2=S)cc1 | 0.75% |
| Cc1cc2c(=O)n(C)c(SCC(=O)c3cc4ccccc4o3)nc2s1 | 20.9% (active) |
| O=C(Nc1ccon1)c1sc2ccccc2c1Cl | -7.58% |
| O=C(NC1CCCCC1)n1c(=O)oc2cc(S(=O)(=O)N3CCCCC3)ccc21 | 5.56% |
| CC(C)c1nc(-c2ccccn2)no1 | 4.3% |
| O=C(NCCc1ccccn1)c1ccc(COc2ccccc2)o1 | 5.1% |
| O=C(Nc1ccccc1F)c1cc(S(=O)(=O)N2CCCCC2)cs1 | -4.61% |
| CC(C)OC(=O)CN1C(=O)c2ccccc2C1=O | 8.17% |
| O=C(c1ccc2c(c1)N(Cc1ccc(F)cc1)C(=O)CS2)N1CCOCC1 | -0.9% |
| CCC1CCCCN1CCNC(=O)c1[nH]c(C)c(C(C)=O)c1C (stereo unspecified) | 3.39% |
| Cc1oc(-c2ccccc2F)nc1CS(=O)(=O)CC(=O)NCCCN(C)C1CCCCC1 | 4.54% |
| O=C(CNS(=O)(=O)c1cccc(C(F)(F)F)c1)Nc1ccccc1F | 12.6% |
| Cc1noc(NS(=O)(=O)c2ccc(NC(=O)C34CCC(CC3)C4)cc2)c1C | 3.43% |
| Cc1ccccc1C(=O)Nc1cccc(-c2nnc(SCC(=O)O)n2C)c1 | 12.2% |
| COc1ccccc1C(=O)N1CCNC(=O)C1CC(=O)Nc1ccc(Cl)cc1 (stereo unspecified) | 7.25% |
| CCC(C)(NC(=O)c1ccccn1)C(=O)NC1CCCCC1 (stereo unspecified) | 24.2% (active) |
| C[C@H](NC(=O)OC(C)(C)C)c1nnc(SCC(N)=O)o1 | -0.35% |
| Cc1csc(NC(=O)CN2CCCCCC2)n1 | 10.6% |
| Cc1nc2c(-c3ccccc3)c(C)[nH]n2c(=O)c1Cl | 0.3% |

| SMILES | inhibition |
| --- | --- |
| CN1CCN(CCCNC(=O)c2cc3c(=O)oc4ccccc4c3s2)CC1 | 7.32% |
| Cc1cc(C)nc(NC(=O)Nc2ccccc2C(F)(F)F)n1 | 3.47% |
| CCCn1c(SCC(=O)Nc2c(C)cccc2C)nnc1C(C)C | -6.26% |
| CNC(=O)C1CC(=O)N(Cc2ccc3c(c2)OCO3)C(=Nc2ccc(F)cc2)S1 (stereo unspecified) | -0.38% |
| Cc1ccc(C(=O)CSc2nc3ccccc3c(=O)n2N)o1 | 4.54% |
| Nc1nonc1-c1nc2ccccc2n1Cc1ccc(F)cc1 | 1.54% |
| c1ccc(CCc2nc(-c3ccncc3)no2)cc1 | 8.17% |
| CC(=O)c1nc(N2C(=O)C3CC=C(C)CC3C2=O)sc1C (stereo unspecified) | 8.57% |
| CCc1cccc2c3c([nH]c12)C(CC)(CC(=O)O)OCC3 (stereo unspecified) | 8.22% |
| COc1cc(OC)cc(-c2nc3nc(C)c(CCC(=O)NCc4ccco4)c(C)n3n2)c1 | 0.61% |
| CCCNS(=O)(=O)c1ccc2c(c1)CCCN2C(C)=O | 5.31% |
| CCS(=O)(=O)n1nc(-c2ccc(OC)cc2)nc1SC | 5.44% |
| O=C(Nc1ccccc1N1CCCCC1)c1ccc2nccnc2c1 | 5.19% |
| COC(=O)c1c(NC(=O)CCN2CCOCC2)sc2c1CCCC2 | 7.91% |
| CN1CCc2c(sc3c2c(NCc2ccco2)nc2nnnn23)C1 | -5.9% |
| O=C1CSC(=O)N1CCOCCN1C(=O)CSC1=O | 8.19% |
| COC(=O)c1ccc(C2CC(=O)Nc3cc(OC)c(OC)cc32)cc1 (stereo unspecified) | 3.45% |
| O=C(CSc1nc2[nH]ncc2c(=O)n1-c1ccccc1)N1CCCc2ccccc21 | -2.19% |
| Cn1c(=O)[nH]c(=O)c2c1nc(N1CCN(CCO)CC1)n2CCSc1nc2ccccc2s1 | 7.67% |
| CCN(CC)c1ccc(C(=O)OCC(=O)c2ccco2)cc1 | 4.69% |
| CCNC(=O)N1CCNC(=O)C1CC(=O)Nc1ccc(C(=O)OCC)cc1 (stereo unspecified) | 24.6% (active) |
| CC(C)[C@H](NC(=O)Nc1ccc(S(N)(=O)=O)cc1)C(=O)O | 3.2% |
| Cn1c(=O)cc(OCCCC(=O)N2CCN(Cc3ccc4c(c3)OCO4)CC2)c2ccccc21 | 14.1% |
| Cc1ccc(-c2ccc(=O)n(CC(=O)NCCCN3CCCCC3)n2)cc1 | 5.27% |

| SMILES | inhibition |
| --- | --- |
| Cc1ccc(O)c(NC(=O)COc2cc(C)ccc2C)c1 | 4.28% |
| CC(=O)Nc1cccc2c1[n+]([O-])c(C)c(C)[n+]2[O-] | -3.37% |
| COC(=O)c1ccc(NC(=O)CSc2nnc(CNc3ccc(OC)cc3)n2C)cc1 | 1.56% |
| O=S(=O)(c1ccc(OCC(O)CN2CCN(c3ccccc3Cl)CC2)cc1)N1CCOCC1 (stereo unspecified) | 1.46% |
| CC(=O)OCc1cc2cc(C)ccc2[nH]c1=O | 8.56% |
| O=c1c2ccccc2oc2nc3n(c(=O)c12)CCCS3 | 4.21% |
| O=C1CCC(Cc2ccccc2)N1 (stereo unspecified) | 6.1% |
| CC(C)NS(=O)(=O)c1ccc(NC(=O)c2cccnc2)cc1 | 4.79% |
| O=C(O)C1CC=CCC1C(=O)NCCc1ccccc1 (stereo unspecified) | -1.18% |
| O=CN1CCN(C2CC(=O)N(c3ccc4c(c3)OCO4)C2=O)CC1 (stereo unspecified) | -2.9% |
| C=CCn1c(COc2cccc3cccnc23)nnc1SCC(=O)OC | 2.75% |
| CCn1c(CSc2ncccn2)nnc1SCC(=O)N1c2ccccc2CC1C (stereo unspecified) | 4.54% |
| CC(=O)Nc1ccc(S(=O)(=O)N2CCN(C3CCCCCCC3)CC2)cc1 | 4.11% |
| O=C(CN1C(=O)C2C3C=CC(C3)C2C1=O)NCC1COc2ccccc2O1 (stereo unspecified) | -8.67% |
| COCCCN(C(=O)Cn1ncc2c(=O)oc3ccc(C)cc3c21)C(C)c1ccncc1 (stereo unspecified) | 5.04% |
| CC1(c2ccccc2Cl)NC(=O)N(CC(=O)NC(=O)NCc2ccco2)C1=O (stereo unspecified) | 3.56% |
| O=S(=O)(O)c1nc2ccccc2n1Cc1ccc(Cl)cc1Cl | 4.09% |
| CCC12CN3CC(CC)(CN(C1)C31C(=O)N(C)c3ccc(C)cc31)C2=O (stereo unspecified) | 9.74% |
| CCOc1ccc(CNC(=O)C2CC(=O)N(C3CCCC3)C2)cc1OC (stereo unspecified) | -2.47% |
| COc1cccc(C(CC(=O)NCCN2CCOCC2)NS(=O)(=O)c2ccc(C)cc2)c1OC (stereo unspecified) | 4.2% |
| CCCOc1ccc(C2C(C(=O)c3ccc(C)o3)=C(O)C(=O)N2CCCn2ccnc2)cc1 (stereo unspecified) | 5.52% |
| Cc1cc(Nc2ccc(Br)cc2F)n2ncnc2n1 | -2.75% |
| CC(C(=O)N1CCOCC1)N1c2cccc3cccc(c23)S1(=O)=O (stereo unspecified) | 8.72% |
| COc1cccc(N2CCN(C(=O)C3CCCN(S(=O)(=O)c4cnc[nH]4)C3)CC2)c1 (stereo unspecified) | 6.57% |

| SMILES | inhibition |
| --- | --- |
| COc1ccc(N2CCN(C(=O)CSc3ncnc4c3cnn4-c3ccc(OC)cc3)CC2)cc1 | 3.59% |
| CCC(C)(C(=O)NC1CCCC1)N(C(=O)CNC(C)=O)c1ccc(C)cc1 (stereo unspecified) | 2.29% |
| O=C(CCS(=O)(=O)Cc1ccccc1F)NCCCN1CCCCC1 | 2.74% |
| Cn1c(=O)c2c(nc(N3CCCCCC3)n2CC(=O)c2ccc(Br)cc2)n(C)c1=O | 6.56% |
| Cc1csc(NC(=O)NC2(C(F)(F)F)Oc3ccccc3O2)n1 | 30.9% (active) |
| CC(c1ccccc1)n1c(NCCCn2ccnc2)nc2c1c(=O)[nH]c(=O)n2C (stereo unspecified) | 6.37% |
| CCOCCCNS(=O)(=O)Cc1ccccc1 | 8.39% |
| COc1ccc(CC(=O)c2ccc(O)cc2O)cc1OC | -2.96% |
| COc1cccc2sc(Nc3nc(C)c(C(C)=O)s3)nc12 | -0.4% |
| Fc1ccccc1OCCCCn1cncn1 | 2.62% |
| Cn1c(=O)n(C)c2cc(S(=O)(=O)N3CCCc4ccccc43)ccc21 | 0.45% |
| COCCN(CC(=O)Nc1ccccc1C)S(=O)(=O)c1ccc(S(=O)(=O)N2CCCC2)cc1 | 4.44% |
| CCOc1ccc(NC(=O)CC2NCCNC2=O)cc1 (stereo unspecified) | 10.3% |
| Cc1noc(C)c1S(=O)(=O)Nc1ccc(C(=O)O)cc1 | -2.73% |
| CCOc1ccc(C(C)C)cc1S(=O)(=O)n1nc(C)cc1C | 5.62% |
| Cc1ccc(NC(=O)NCC(c2cccnc2)N2CCOCC2)cc1 (stereo unspecified) | 6.82% |
| Cc1cc(NC(=O)CSc2nnc(-c3ccc(Cl)s3)o2)no1 | 2.94% |
| C=CCOc1ccc(C2/C(=C(\O)c3c(C)[nH]c(C(=O)OC)c3C)C(=O)C(=O)N2CCN(C)C)cc1 (stereo unspecified) | -5.38% |
| Cn1c(=O)n(C)c(=O)n(CC(=O)N2CCCCC2)c1=O | 5.37% |
| COCc1cc(C)nc(SCC(=O)Nc2cccc(C)c2)c1C#N | 10.2% |
| Cc1ccc(S(=O)(=O)N2CCN(C(=O)CCC(=O)NC3CCCc4ccccc43)CC2)cc1 (stereo unspecified) | 8.3% |
| CCOc1ccccc1Nc1nnc(SCc2ccc(C(=O)OC)o2)s1 | 3.87% |
| CN(CC(=O)NC1CCCCC1)S(=O)(=O)c1cccc2cccnc12 | 1.4% |
| Cc1nnc(SCC(=O)N2CCc3ccccc32)n1-c1ccccc1 | 5.59% |
